In PubChem BioAssay AID1159580 (chemical genetic matrix, 2015):
Values joined by “and” are separate entries in the source; they are usually repeats but may differ in a detail not shown here. Identical values can stand only once. Screen size: about 5,500 compounds; about 2,000 (36%) were called active. Not shown: some 18% with an inconclusive outcome. Rule as the data show it: active = normalized growth mostly below about 0.91 (no sharp cut-off); inconclusive = no clear call, values can overlap the other calls; inactive = mostly above about 0.92. This is one part of the list.

Assay: chemical genetic growth profiling, strain panel (AID 1159580);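 also: tested at 20 µM; growth read once vehicle control cultures reached saturation at 30 °C; 1 = growth at the plate median or of vehicle wells; lower values mean less growth of the strain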
Details: growth OD

Measured: normalized growth

COc1ccc2c(c1)c(CC(=O)O)c(C)n2C(=O)c1ccc(Cl)cc1
inactive: S. cerevisiae deletion strains, locus YJR075W, strain HOC1, hits give low values 1 | S. cerevisiae deletion strains, locus YKL009W, strain mrt4, hits give low values 0.998 | S. cerevisiae deletion strains, locus YKL068W, hits give low values 0.959 | S. cerevisiae deletion strains, locus YKL085W, strain MDH1 (second series), hits give low values 0.955 | S. cerevisiae deletion strains, locus YKL085W, strain MDH1, hits give low values 0.955 | S. cerevisiae deletion strains, locus YKL160W, strain elf1, hits give low values 0.98 | S. cerevisiae deletion strains, locus YKL190W, strain CNB1, hits give low values 1.01 | S. cerevisiae deletion strains, locus YKR001C, strain vps1, hits give low values 0.993 | S. cerevisiae deletion strains, locus YKR026C, strain gcn3, hits give low values 0.983 | S. cerevisiae deletion strains, locus YKR091W, strain srl3, hits give low values 0.984 | S. cerevisiae deletion strains, locus YLL001W, strain dnm1, hits give low values 0.938 | S. cerevisiae deletion strains, locus YLL026W, hits give low values 0.988 | S. cerevisiae deletion strains, locus YLL041C, strain sdh2, hits give low values 0.986 | S. cerevisiae deletion strains, locus YLR027C, strain aat2, hits give low values 0.98 | S. cerevisiae deletion strains, locus YLR039C, strain RIC1, hits give low values 1.17 | S. cerevisiae deletion strains, locus YLR058C, strain SHM2, hits give low values 1.02 | S. cerevisiae deletion strains, locus YLR102C, strain apc9, hits give low values 0.975 | S. cerevisiae deletion strains, locus YLR113W, strain HOG1, hits give low values 0.874 | S. cerevisiae deletion strains, locus YLR258W, strain gsy2, hits give low values 0.978 | S. cerevisiae deletion strains, locus YLR262C, strain YPT6 (second series), hits give low values 0.912 | S. cerevisiae deletion strains, locus YLR262C, strain YPT6, hits give low values 1.03 | S. cerevisiae deletion strains, locus YLR268W, strain sec22, hits give low values 0.993 | S. cerevisiae deletion strains, locus YLR330W, strain CHS5, hits give low values 0.995 | S. cerevisiae deletion strains, locus YLR342W, strain FKS1 (second series), hits give low values 1.01 | S. cerevisiae deletion strains, locus YLR342W, strain FKS1, hits give low values 0.971 | S. cerevisiae deletion strains, locus YLR357W, strain rsc2, hits give low values 0.973 | S. cerevisiae deletion strains, locus YLR370C, strain arc18, hits give low values 0.943 | S. cerevisiae deletion strains, locus YLR371W, strain rom2, hits give low values 0.987 | S. cerevisiae deletion strains, locus YLR384C, strain iki3, hits give low values 0.986 | S. cerevisiae deletion strains, locus YLR418C, strain cdc73, hits give low values 0.966 | S. cerevisiae deletion strains, locus YML016C, strain PPZ1, hits give low values 1.01 | S. cerevisiae deletion strains, locus YML032C, strain rad52, hits give low values 0.999 | S. cerevisiae deletion strains, locus YML124C, strain tub3, hits give low values 0.981 | S. cerevisiae deletion strains, locus YMR058W, strain fet3, hits give low values 0.975 | S. cerevisiae deletion strains, locus YMR078C, strain ctf18, hits give low values 0.973 | S. cerevisiae deletion strains, locus YMR125W, strain sto1, hits give low values 0.975 | S. cerevisiae deletion strains, locus YMR129W, hits give low values 0.987 | S. cerevisiae deletion strains, locus YMR205C, strain PFK2, hits give low values 0.982 | S. cerevisiae deletion strains, locus YMR223W, strain ubp8, hits give low values 0.976 | S. cerevisiae deletion strains, locus YMR231W, strain pep5, hits give low values 0.988 | S. cerevisiae deletion strains, locus YMR263W, strain SAP30, hits give low values 1 and 1.01 | S. cerevisiae deletion strains, locus YMR307W, strain GAS1, hits give low values 1.02 and 1 | S. cerevisiae deletion strains, locus YNL067W, strain RPL9B, hits give low values 1 | S. cerevisiae deletion strains, locus YNL071W, strain lat1, hits give low values 0.986 | S. cerevisiae deletion strains, locus YNL175C, strain NOP13, hits give low values 1 | S. cerevisiae deletion strains, locus YNL183C, strain NPR1, hits give low values 0.931 | S. cerevisiae deletion strains, locus YNL197C, strain WHI3, hits give low values 1 | S. cerevisiae deletion strains, locus YNL209W, strain ssb2, hits give low values 0.953 | S. cerevisiae deletion strains, locus YNL224C, strain SQS1, hits give low values 0.994 | S. cerevisiae deletion strains, locus YNL233W, strain BNI4, hits give low values 1.01 | S. cerevisiae deletion strains, locus YNL248C, strain rpa49, hits give low values 0.958 | S. cerevisiae deletion strains, locus YNL250W, strain rad50, hits give low values 0.947 | S. cerevisiae deletion strains, locus YNL271C, strain bni1, hits give low values 0.955 | S. cerevisiae deletion strains, locus YNL298W, strain CLA4, hits give low values 0.944 | S. cerevisiae deletion strains, locus YNL307C, strain MCK1, hits give low values 0.986 | S. cerevisiae deletion strains, locus YNL322C, strain KRE1, hits give low values 1 | S. cerevisiae deletion strains, locus YNR049C, strain mso1, hits give low values 0.984 | S. cerevisiae deletion strains, locus YNR052C, strain pop2, hits give low values 0.99 | S. cerevisiae deletion strains, locus YOL012C, strain htz1 2.03 | S. cerevisiae deletion strains, locus YOL147C, strain pex11, hits give low values 0.981 | S. cerevisiae deletion strains, locus YOR001W, strain rrp6, hits give low values 0.926 | S. cerevisiae deletion strains, locus YOR061W, strain CKA2, hits give low values 1.01 | S. cerevisiae deletion strains, locus YOR069W, strain VPS5, hits give low values 0.996 | S. cerevisiae deletion strains, locus YOR070C, strain gyp1, hits give low values 0.977 | S. cerevisiae deletion strains, locus YOR080W, strain dia2, hits give low values 0.989 | S. cerevisiae deletion strains, locus YOR083W, strain WHI5 (second series), hits give low values 1.01 | S. cerevisiae deletion strains, locus YOR083W, strain WHI5, hits give low values 0.942 | S. cerevisiae deletion strains, locus YOR106W, strain vam3, hits give low values 0.929 | S. cerevisiae deletion strains, locus YOR136W, strain idh2, hits give low values 1 | S. cerevisiae deletion strains, locus YOR144C, strain elg1, hits give low values 0.992 | S. cerevisiae deletion strains, locus YOR184W, strain ser1, hits give low values 0.988 | S. cerevisiae deletion strains, locus YOR231W, strain MKK1, hits give low values 0.953 | S. cerevisiae deletion strains, locus YOR265W, strain rbl2, hits give low values 0.96 | S. cerevisiae deletion strains, locus YOR270C, strain vph1, hits give low values 0.957 | S. cerevisiae deletion strains, locus YOR290C, strain snf2, hits give low values 0.895 | S. cerevisiae deletion strains, locus YOR316C, strain cot1, hits give low values 0.985 | S. cerevisiae deletion strains, locus YPL051W, strain arl3, hits give low values 0.969 | S. cerevisiae deletion strains, locus YPL078C, strain atp4, hits give low values 0.975 | S. cerevisiae deletion strains, locus YPL106C, strain sse1, hits give low values 1.02 | S. cerevisiae deletion strains, locus YPL240C, strain hsp82, hits give low values 0.978 | S. cerevisiae deletion strains, locus YPL241C, strain CIN2, hits give low values 0.996 | S. cerevisiae deletion strains, locus YPL256C, strain CLN2, hits give low values 0.871 | S. cerevisiae deletion strains, locus YPR119W, strain clb2, hits give low values 0.98 | S. cerevisiae deletion strains, locus YPR141C, strain kar3, hits give low values 0.96 | S. cerevisiae deletion strains, locus YPR163C, strain tif3, hits give low values 0.981 | S. cerevisiae deletion strains, locus YPR167C, strain met16, hits give low values 0.977 | S. cerevisiae deletion strains, strain wtn01, hits give low values 0.985 | S. cerevisiae strains, strain wild type, hits give low values 1
active: S. cerevisiae deletion strains, locus YLR221C, strain rsa3, hits give low values 0.874 | S. cerevisiae deletion strains, locus YLR320W, strain mms22, hits give low values 0.819 | S. cerevisiae deletion strains, locus YML120C, strain ndi1, hits give low values 0.874 | S. cerevisiae deletion strains, locus YNL322C, strain KRE1 (second series), hits give low values 0.64
